Growth data for 19 compounds are collected here from PubChem BioAssay (NCI).

Structures are written as SMILES. About 83,000 compounds went through this panel and 20% of them were active in at least one assay; those are over-represented in the sample as a whole.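 Interpretation: 100, growth as untreated; towards 0, rising growth inhibition; 0, no net growth; 0 to -100, cell death. Compounds scoring below 10 were considered active.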 Unmarked numbers belong to inactive results. Activity calls are given as the source filed them.

Among the test systems are DU-145 prostate; MALME-3M melanoma; MDA-MB-231 breast; RXF 393 renal; SF-268 CNS; SF-295 CNS; SF-539 CNS; UACC-257 melanoma; M14 melanoma.
What all share (experiment): NCI-60 one-dose screen, 48 h (100 = growth as untreated, 0 = no growth, -100 = all killed)
Common to all, as to conditions: 10 µM unless noted

With `O=C(CSc1nc2ccccc2[nH]1)NCc1ccccc1`, the growth in the assay with DU-145 prostate is 110%; in the assay with MALME-3M melanoma, 109%; in the assay with MDA-MB-231 breast, 103%; in the assay on RXF 393 renal, 101%; in the assay with SF-268 CNS it was 98%; with SF-295 CNS it was 102%. Also, the growth in the assay with SF-539 CNS was 95.6%; in the assay with UACC-257 melanoma it was 100%; with M14 melanoma, 107%.

As to `Cc1nc2ccc(Cl)cn2c1-c1nnc(SCc2ccc([N+](=O)[O-])cc2)o1`, the growth in the assay on DU-145 prostate was 67.9%; with MALME-3M melanoma it was 31.6%; in the assay with MDA-MB-231 breast it was 41.4%; with RXF 393 renal it was -5.38% (active); in the assay on SF-268 CNS, 46.1%; with SF-295 CNS it was 74.6%. Further, the growth was 20.8% in the assay with SF-539 CNS, 61.3% in the assay on UACC-257 melanoma and 70.3% with M14 melanoma.

Take `O=C1C=CC(=O)N1c1cccc(Cl)c1`: the growth is 123% in the assay on DU-145 prostate; 120% with MALME-3M melanoma; 132% in the assay on MDA-MB-231 breast; 116% with RXF 393 renal; 108% with SF-268 CNS; 107% with SF-295 CNS. The growth with SF-539 CNS was 113%; with UACC-257 melanoma, 97.1%; in the assay on M14 melanoma, 114%.

Consider `Cc1nn(-c2ccccc2)c(Cl)c1/C=N\N=c1/sc2ccccc2n1C`, for which the growth was 108% in the assay with DU-145 prostate; 112% in the assay with MALME-3M melanoma; 93.2% in the assay on MDA-MB-231 breast; 109% in the assay with RXF 393 renal; 101% in the assay on SF-268 CNS; 109% with SF-295 CNS. Further, the values for the growth in the assay with SF-539 CNS, with UACC-257 melanoma and with M14 melanoma were 97.5%, 97.1% and 99.8%, respectively.

In the case of `N#C/C(=C\c1c(-c2ccccc2)[nH]c2ccccc12)C(=O)c1ccc(Cl)cc1`, the growth in the assay with DU-145 prostate is 28.3%; with MALME-3M melanoma, 37.2%; in the assay with MDA-MB-231 breast it was 49.9%; in the assay with RXF 393 renal, 29.2%; in the assay on SF-268 CNS, 51.4%; in the assay on SF-295 CNS, 32.1%. Further, the growth is -39.7% (active) in the assay with SF-539 CNS, 68.2% in the assay on UACC-257 melanoma and 41% in the assay with M14 melanoma.

As for `C[C@H](c1nc2ccc(N)cc2[nH]1)[C@H]1CC[C@H]2[C@@H]3CCC4=CC(=O)CC[C@]4(C)[C@H]3CC[C@]12C`, the growth is 88.8% in the assay on DU-145 prostate; 101% in the assay on MALME-3M melanoma; 91.5% in the assay with MDA-MB-231 breast; 44.6% in the assay with RXF 393 renal; 82.2% with SF-268 CNS; 57.1% in the assay on SF-295 CNS. The growth in the assay with SF-539 CNS is 53.8%; with UACC-257 melanoma, 96.4%; in the assay on M14 melanoma it was 89.5%.

With `O=C(/C(=C\c1ccc([N+](=O)[O-])cc1)S(=O)Cc1ccc(F)cc1)c1ccc(F)cc1` (stereo unspecified), the growth was 33.1% with DU-145 prostate; 18.5% in the assay on MALME-3M melanoma; 12.8% in the assay with MDA-MB-231 breast; -67.8% (active) in the assay with RXF 393 renal; 31.5% in the assay with SF-268 CNS; 77.6% with SF-295 CNS. Besides, the values for the growth in the assay with SF-539 CNS, with UACC-257 melanoma and in the assay with M14 melanoma were 39.4%, 93.2% and 38%, respectively.

Take `N#CC1=C(N)Oc2c(ccc3ccccc23)C1c1ccccc1Cl` (stereo unspecified): the growth was 17.1% in the assay on DU-145 prostate; 52% in the assay on MALME-3M melanoma; 9.2% (active) in the assay with MDA-MB-231 breast; 17.9% with RXF 393 renal; 51% in the assay with SF-268 CNS; 8.26% (active) in the assay with SF-295 CNS. In addition, the growth in the assay on SF-539 CNS is -13.5% (active); in the assay with UACC-257 melanoma, 60.1%; with M14 melanoma, 12.5%.

For `COc1ccc(C(=O)c2nc3ccccc3n2CC(=O)c2ccc(Cl)cc2)cc1`, the growth in the assay with DU-145 prostate was 35.2%; with MALME-3M melanoma, 46%; with MDA-MB-231 breast it was 35.6%; in the assay with RXF 393 renal it was 27.8%; in the assay on SF-268 CNS it was 41.7%; with SF-295 CNS, 10.2%. Besides, the growth with SF-539 CNS was 16.4%; in the assay with UACC-257 melanoma, 37.4%; with M14 melanoma, 7.42% (active).

For `COc1ccc(-c2nc3sccn3c2/C=C/C(=O)c2ccc3c(c2)OCO3)cc1`, the growth is 113% in the assay with DU-145 prostate; 84.6% in the assay on MALME-3M melanoma; 76.3% in the assay on MDA-MB-231 breast; 117% in the assay on RXF 393 renal; 100% with SF-268 CNS; 97.1% in the assay on SF-295 CNS. Further, the growth was 84.6% in the assay with SF-539 CNS, 95.8% in the assay on UACC-257 melanoma and 103% with M14 melanoma.

For `COc1ccc(/C=C/c2nc(Nc3ccc(S(=O)(=O)Nc4nc(C)cc(C)n4)cc3)c3ccccc3n2)cc1`, the growth was 71.3% in the assay on DU-145 prostate; 89.6% in the assay with MALME-3M melanoma; 61.3% with MDA-MB-231 breast; 94.3% with RXF 393 renal; 75.3% with SF-268 CNS; 63.8% in the assay with SF-295 CNS. The growth is 96.8% in the assay with SF-539 CNS, 78.6% in the assay with UACC-257 melanoma and 47.1% in the assay on M14 melanoma.

In the case of `O=C(/C(=C\c1ccc([N+](=O)[O-])cc1)S(=O)Cc1ccc(Cl)cc1)c1ccc(Cl)cc1` (stereo unspecified), the growth in the assay on DU-145 prostate is 77.7%; with MALME-3M melanoma, 92.7%; in the assay with MDA-MB-231 breast it was 76.2%; with RXF 393 renal it was 52.4%; in the assay with SF-268 CNS, 64%; with SF-295 CNS, 90.5%. Also, the growth was 99.1% with SF-539 CNS, 100% with UACC-257 melanoma and 63.3% in the assay with M14 melanoma.

Turning to `OCc1cnccc1NCCCCOc1ccc(Oc2ccccc2)cc1`, the growth in the assay on DU-145 prostate was 80.2%; in the assay on MALME-3M melanoma, 58%; in the assay on MDA-MB-231 breast, 62.6%; in the assay on RXF 393 renal it was 66.1%; with SF-268 CNS, 80.9%; with SF-295 CNS, 51.5%. The growth with SF-539 CNS is 67.3%; with UACC-257 melanoma, 54.5%; in the assay with M14 melanoma, 53.6%.

Consider `COc1cc(C2C3=C(COC3=O)N(CCO)c3cc4c(cc32)CCC4)cc(OC)c1OC` (stereo unspecified), for which the growth with DU-145 prostate was -23.7% (active); with MALME-3M melanoma, 54.9%; in the assay on MDA-MB-231 breast, 1.31% (active); in the assay on RXF 393 renal, 26.5%; with SF-268 CNS, 22%; with SF-295 CNS, -23.6% (active). Besides, the growth in the assay on SF-539 CNS was -29.8% (active); in the assay on UACC-257 melanoma, 52.9%; in the assay on M14 melanoma it was -34% (active).

Regarding `Cn1c(N2NC(=O)C(N=Nc3ccc(S(N)(=O)=O)cc3)C2=O)nc(-c2ccco2)c(C#N)c1=O` (stereo unspecified), the growth is 95.7% in the assay with DU-145 prostate; 74.7% in the assay on MALME-3M melanoma; 93.8% in the assay on MDA-MB-231 breast; -3.8% (active) in the assay on RXF 393 renal; 98.8% in the assay on SF-268 CNS; 123% with SF-295 CNS. The growth was 96.7% with SF-539 CNS, 88.7% in the assay on UACC-257 melanoma and 91.9% in the assay with M14 melanoma.

Take `Cc1cccc(-c2cn3ccnc3c(-c3ccc4ncn(Cc5ccccc5)c4c3)n2)c1`: the growth with DU-145 prostate was 85.8%; with MALME-3M melanoma, 125%; in the assay with MDA-MB-231 breast it was 71.6%; in the assay on RXF 393 renal, 98%; in the assay with SF-268 CNS it was 92.8%; in the assay with SF-295 CNS, 85.7%. In addition, the growth is 92.7% in the assay with SF-539 CNS, 120% in the assay on UACC-257 melanoma and 102% in the assay on M14 melanoma.

For the compound `N=C1C(c2nc3ccccc3s2)=C(O)CN1c1cc(Cl)cc(Cl)c1`, the growth in the assay on DU-145 prostate is 86.6%; with MALME-3M melanoma, 63.8%; with MDA-MB-231 breast, 66.4%; in the assay on RXF 393 renal, 63.9%; in the assay on SF-268 CNS, 173%; with SF-295 CNS, 88.2%. For the same compound, the growth in the assay on SF-539 CNS is 46.9%; in the assay on UACC-257 melanoma, 74.4%; in the assay on M14 melanoma, 69%.

For `COc1ccc(-c2nc(S(=O)(=O)c3ccccc3)c(S(=O)CC(=O)N3CCC(C)CC3)o2)cc1` (stereo unspecified), the growth in the assay on DU-145 prostate is 42.5%; with MALME-3M melanoma, -16.6% (active); in the assay with MDA-MB-231 breast, 24.7%; in the assay with RXF 393 renal it was 17.2%; in the assay with SF-268 CNS, 62.5%; in the assay with SF-295 CNS it was 92.9%. In addition, the growth in the assay with SF-539 CNS is 40.4%; with UACC-257 melanoma, 65.9%; with M14 melanoma, 35.1%.

On to `C=C(CBr)[C@@H]1CC[C@]2(COC(C)=O)CC[C@]3(C)[C@H](CC[C@@H]4[C@@]5(C)CCCNC(C)(C)[C@@H]5CC[C@]43C)[C@@H]12`, for which the growth in the assay on DU-145 prostate is 66.3%; in the assay with MALME-3M melanoma it was 71%; with MDA-MB-231 breast, 65.6%; in the assay with RXF 393 renal, 56%; in the assay on SF-268 CNS, 50.3%; in the assay with SF-295 CNS it was 59.5%. The results for the growth with SF-539 CNS, in the assay with UACC-257 melanoma and with M14 melanoma were 49.7%, 23.4% and 40%, respectively.
